Consider six molecules from PubChem BioAssay (NCATS).

Several values for one entry are separate records, joined by “and”; a condition that tells them apart may be missing. Equal entries are not always repeated. Inconclusive results are not listed. Activity calls are given as the source filed them. Unless noted, calls come from the whole dose curve; as a rule, active = well fitted curve in the direction sought with a large enough effect; inconclusive = small, poorly fitted or top-dose-only effect, or another doubt; inactive = no such curve, though single readings can be large; an effect the other way counts as inactive or inconclusive.

A short description of assay [1]: AP1 Signaling Pathway (AID 357; active = well fitted curve in either direction with a large enough effect, not every such curve was filed as active;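 note: ME-180 reporter cells stimulated with EGF at its EC50 level; % is set by controls: 0 for no effect and ±100 for the full control effect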). Put shortly: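 Cells are seeded overnight, exposed to compound titrations and an EC50 level of EGF for 5 hours at 37 °C, then loaded with CCF4 dye for 2.5 hours. Beta-lactamase activity under the AP-1 element is read as a blue/green ratio.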
Assay [2] concerns the target Cytochrome P450 1A2 (Homo sapiens) (UniProt P05177). The assay can be described thus: p450-cyp1a2 (AID 410; calls by dose curve;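 note: -100% = full effect of reference inhibitor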). Put shortly: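 Read-out is luminescence from luciferin produced by CYP1A2 demethylation of Luciferin-ME (100uM, at Km). Detection reagent stopped the 60 min NADPH-dependent reaction; signals were normalized to 57 uM furafylline.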
Assay [3] in a line: NFAT Signaling Pathway (AID 444; active = well fitted curve in either direction with a large enough effect, not every such curve was filed as active;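 note: carbachol stimulus at about its EC50 of 1 µM final; % is set by controls: 0 for no effect and ±100 for the full control effect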). The settings on record: Jurkat NFAT-bla M1, carbachol, beta-lactamase ratio, 5 h. Put shortly: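 Jurkat cells carrying an NFAT-driven β-lactamase reporter and co-transfected muscarinic M1 receptor were treated with compound plus carbachol (1 uM final, an EC50 level) for 5 h at 37 °C. CCF4 loading followed for 1 h at RT; 460/530 nm ratio gave %activity.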

A short description of assay [4]: Stat Signaling Pathway (AID 446; active = well fitted curve in either direction with a large enough effect, not every such curve was filed as active;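 note: ME-180 cervical cancer cells given 40 pM IL-6 alongside compound; SIE-controlled beta-lactamase reporter measured as 460/530 nm FRET emission ratio; % is set by controls: 0 for no effect and ±100 for the full control effect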). In a few lines:
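Overnight-plated ME-180 cells bearing a STAT Inducible Element beta-lactamase reporter; 5 h co-exposure to compound and 40 pM IL-6; values normalized to 300 pM IL-6 and 125 nM JAK inhibitor controls.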

The target in assay [5] is Glucocorticoid receptor (Homo sapiens) (UniProt P04150). Kind of assay: GR-EFC Redistribution (AID 451; calls by dose curve; note: potency is the fitted concentration of half-maximal effect). The settings on record: CHO-K1 GR-EFC translocation, beta-gal luminescence, 2 h. Put shortly:
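CHO-K1 cells stably expressing nuclear-localized β-gal enzyme acceptor and GR fused C-terminally to the enzyme donor fragment; ligand-driven nuclear translocation restores β-gal by complementation. Compounds titrated up to 46 uM final, 2 h at 37 °C; luminescence read.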

Assay [6] has as its target Mitogen-activated protein kinase 10 (Mus musculus) (UniProt Q61831). The assay can be described thus: JNK3 AlphaScreen Assay (AID 530; active = well fitted curve in either direction with a large enough effect, not every such curve was filed as active;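 note: kinase came from lysate of stimulated human HepG2 cells; signal reports phosphorylation of biotinylated GST-cJun 1-79 at Ser73 with 10 µM ATP; % is set by controls: 0 for no effect and ±100 for the full control effect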). In a few lines: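 Biotinylated GST-cJun(1-79) served as substrate for JNK3 in HepG2 lysates stimulated with IL-1beta and TNF-alpha. ATP was 10 uM final, pH 7.6. Ser73 phosphorylation was quantified by AlphaScreen (680 nm excitation).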
Background: In Alpha technology, singlet oxygen from a donor bead excites a nearby acceptor bead.

For assay [7], the target named is 3',5'-cyclic-AMP phosphodiesterase 4B (Homo sapiens) (UniProt Q07343). Kind of assay: qHTS Assay for Inhibitors of PDE-IV (AID 607; active = well fitted activation curve with a large enough effect in the main read-out, with a control signal flat, not every such curve was filed as active; note: % of control where 0% means no effect). Put shortly: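 Live HEK293 cells with a modified cyclic nucleotide-gated (CNG) channel report intracellular cAMP via membrane-potential dye fluorescence (ex 535/em 590 nm). Endogenous PDE-IV was targeted. Compounds were tested at up to 22.9 uM final; RO 20-1724 100 uM served as control.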
Background: In qHTS, concentration-response curves come from the screen itself.

Assay [8] has as its target Guanine nucleotide-binding protein G(i) subunit alpha-1 (Homo sapiens) (UniProt P63096). Kind of assay: qHTS Assay for Inhibitors of RGS12 GoLoco Motif Activity (Green Fluorophore) (AID 879).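 Note: 0% = labeled peptide with Gαi1 and full inhibition = labeled peptide alone without protein; negative values mean loss of peptide binding seen as reduced polarization.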 Put shortly:
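A drop in FITC polarization marked displacement of the FITC-tagged RGS12 GoLoco peptide (10 nM) from Gαi1 (50 nM). Compounds were incubated 10 min at room temperature in Tris pH 7.5 buffer containing 150 mM NaCl, 0.1 mM GDP and 0.05% NP40; unlabeled peptide titration served as control.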

Assay [9] concerns the target Cytochrome P450 3A4 (Homo sapiens) (UniProt P08684). The assay can be described thus: qHTS Assay for Activators of Cytochrome P450 3A4 (AID 885). Note: nearly all actives have a fitted effect of over 65% in size. In a few lines: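 Using 20nM recombinant human CYP3A4 in potassium phosphate (200mM), substrate Luciferin-PPXE at 25uM, luminescent luciferin detection followed a 60-min RT NADPH reaction; data scaled to 57 uM ketoconazole.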

Assay [10] deals with Cytochrome P450 2C19 (Homo sapiens) (UniProt P33261). The assay can be described thus: qHTS Assay for Inhibitors and Substrates of Cytochrome P450 2C19 (AID 899). Note: potency is the fitted concentration of half-maximal effect; nearly all actives have a fitted effect of over 60% in size. In a few lines: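 In 50mM KPO4, the reaction held 5nM enzyme and KM-level (10uM) Luciferin-H EGE; it ran 60 min at 37C after NADPH regeneration and a 10 min compound preincubation. Luminescence values were scaled to 57uM ketoconazole as complete inhibition.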

Assay [11] in a line: qHTS Assay for Identification of Small Molecule Agonists for Thrombopoietin (TPO) Signaling Pathway (AID 917). Note: % is set by controls: 0 for no effect and ±100 for the full control effect. In a few lines: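 Quantitative HTS for pathway activators: compounds were pin-transferred onto IL-3-starved Ba/F3 cells expressing human TPO receptor, TPO was added at its EC50 (26 pM final), and after 24 hrs at 37 C reporter luciferase was measured.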
Assay [12] deals with Muscarinic acetylcholine receptor M1 (Rattus norvegicus) (UniProt P08482). The assay can be described thus: qHTS Assay for Antagonists of Acetylcholine Muscarinic M1 Receptor: Measurement of IP-One Response (AID 944). Note: potency is the fitted concentration of half-maximal effect; nearly all actives have a fitted effect of over 75% in size. Put shortly: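 Antagonism was measured as loss of carbachol-driven (EC80) IP1 accumulation in CHO cells carrying rat M1, using a homogeneous IP-One TR-FRET kit read at 620 and 665 nm.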

Assay [13] deals with Pyruvate kinase (Leishmania mexicana) (UniProt Q27686). Kind of assay: qHTS Validation Assay for Inhibitors of Leishmania Mexicana Pyruvate Kinase (AID 945).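 Note: 0% = DMSO only neutral control wells.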 Put shortly: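 Mutant LmPYK (E451W), 0.2 nM, plus 0.5 mM PEP and 0.1 mM ADP in 50 mM imidazole pH 7.2 containing 0.01% Tween 20 and 0.05% BSA. Incubated 1 h at room temperature; luminescence via PKLight, normalized to DMSO.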

Assay [14] has as its target Alpha-galactosidase (Coffea arabica) (UniProt Q42656). The assay can be described thus: Counterscreen for Glucocerebrosidase Inhibitors: qHTS Assay for Coffee Bean alpha-Galactosidase at pH 4.5 (AID 957).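 Note: plate controls were enzyme alone for no effect and no enzyme for full effect.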 Put shortly:
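Quantitative HTS of compounds (0.7 nM to 77 uM) against coffee bean alpha-galactosidase at pH 4.5, measuring 4-methylumbelliferone fluorescence released from 80 uM substrate.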
On the technique in general: A counterscreen serves to expose hits that act by an unwanted route or on another target.

Assay [15] addresses Alpha-galactosidase A (Homo sapiens) (UniProt P06280). The assay can be described thus: Counterscreen for Glucocerebrosidase Inhibitors: qHTS Assay for Human alpha-Galactosidase at pH 4.5 (AID 992). Note: 0% is about no effect. In a few lines:
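Each compound is preincubated briefly with 2 nM enzyme before substrate addition (80 uM); plates then sit 20 min at ambient temperature, are quenched with 1M NaOH/1M glycine, and read fluorometrically.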

Assay [16] has as its target alpha-glucosidase (Oryza sativa, rice) (UniProt Q653V4). The assay can be described thus: Counterscreen for Glucocerebrosidase Inhibitors: qHTS Assay for Rice alpha-Glucosidase at pH 5.0 (AID 997).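 Note: 0% = full activity with enzyme and -100% = basal without enzyme.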 In a few lines: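 Endpoint fluorogenic assay at pH 5.0: compounds (0.7 nM to 77 uM) titrated against 4 nM rice enzyme and 400 uM 4-MU-alpha-glucoside for 20 min at room temperature; NaOH/glycine stop, read ex 365/em 440 nm, Hill-fitted AC50.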

For assay [17], the target named is Alpha-galactosidase (Coffea arabica) (UniProt Q42656). Kind of assay: Counterscreen for Glucocerebrosidase Inhibitors: qHTS Assay for Coffee Bean alpha-Galactosidase at pH 5.9 (AID 998).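 Note: plate controls were uninhibited enzyme for no effect and no-enzyme basal signal for full effect.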 Put shortly:
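In 50 mM citric acid pH 5.9 with 0.005% Tween-20, coffee bean enzyme hydrolyses 80 uM 4-MU alpha-D-galactopyranoside over 20 min at RT. Activity is normalized to controls; AC50 comes from Hill-modelled concentration-response data.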

A short description of assay [18]: qHTS Assay for Lipid Storage Modulators (AID 1519; calls by dose curve). Particulars: Drosophila S3 cells, BODIPY lipid droplet/cell ratio, laser cytometry, cells loaded with oleic acid. In a few lines:
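Cells seeded at 5,000 per well were treated with compounds over a concentration series and loaded with oleic acid (400 uM, as added). Lipid droplet fluorescence (488 nm excitation, 500-530 nm channel) was read by laser-scanning cytometry and normalized to 20 uM Triacsin C.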

Assay [19] concerns the target Ubiquitin carboxyl-terminal hydrolase 1 (Homo sapiens) (UniProt O94782). Kind of assay: Inhibitors of USP1/UAF1: Pilot qHTS (AID 504865).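 Note: rhodamine fluorescence freed from ubiquitin-rhodamine substrate followed over time; top concentration of the series differs between compounds; % is set by controls: 0 for no effect and ±100 for the full control effect; nearly all actives have a fitted effect of over 35% in size.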 In a few lines: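 Kinetic fluorescence assay: 1nM USP1/UAF1, 15 min compound preincubation, then 150nM Ub-Rho; 480/540 nm.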
Assay [20] has as its target DNA dC->dU-editing enzyme APOBEC-3G (Homo sapiens) (UniProt Q9HC16). Kind of assay: qHTS for inhibitors of Vif-A3G interactions: Validation (AID 588379). Note: 0% is about no effect. Put shortly: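 Yellow fluorescence (Ex 488, Em 500-530) of Vif-coexpressing HeLa A3G-eYFP cells, scanned by Acumen cytometer, reports blocked A3G degradation. Cells plated at 700/well overnight at 37 deg C before compound addition, then a further overnight compound incubation at 37 deg C.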

Assay [21] deals with Zika virus NS2B-NS3 protease. Kind of assay: Primary screen GU AMC qHTS for Zika virus inhibitors (AID 1347154).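 Note: 0% = no-inhibitor control and -100% = no-enzyme control; nearly all actives have a fitted effect of over 70% in size.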 In a few lines: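 Unlinked Zika NS2B hydrophilic domain/NS3 protease domain noncovalent complex (25 nM final) in 10 mM Tris-HCl pH 8.0, 0.01% Tween 20, with AMC peptide substrate. Fluorescence (ex 340, em 450 nm) change over 15 min, room temperature; percent inhibition fitted to 4-parameter Hill equation.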

The nature of assay [22]: Primary qHTS for small molecule stabilizers of the endoplasmic reticulum resident proteome: Secreted ER Calcium Modulated Protein (SERCaMP) assay (AID 1508630). Note: % is set by controls: 0 for no effect and ±100 for the full control effect. In a few lines: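 The SH-SY5Y reporter protocol was run at 3 concentrations up to 38.3 uM (primary) or 11 concentrations (follow-up): 16 h compound, 100 nM thapsigargin for 4 h, then extracellular luciferase luminescence.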

Assay [23] has as its target Cytochrome P450 2D6 (Homo sapiens) (UniProt P10635). The assay can be described thus: qHTS Assay for Inhibitors and Substrates of Cytochrome P450 2D6 (AID 891). Note: potency is the fitted concentration of half-maximal effect; nearly all actives have a fitted effect of over 60% in size. In a few lines: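 Luminescent read-out of luciferin formed by 5 nM human CYP2D6 demethylating 30 uM Luciferin-ME EGE (Km level) over 60 min at room temperature after NADPH regeneration addition. Data normalized to full inhibition by 1.43 uM quinidine.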

Where [24] appears, read: measured here: cell count channel max response.
Where [25] appears, read: measured here: lipid channel max response.

Ubiquitin carboxyl-terminal hydrolase 1 (Homo sapiens), sequence (O94782 whole entry, looked up): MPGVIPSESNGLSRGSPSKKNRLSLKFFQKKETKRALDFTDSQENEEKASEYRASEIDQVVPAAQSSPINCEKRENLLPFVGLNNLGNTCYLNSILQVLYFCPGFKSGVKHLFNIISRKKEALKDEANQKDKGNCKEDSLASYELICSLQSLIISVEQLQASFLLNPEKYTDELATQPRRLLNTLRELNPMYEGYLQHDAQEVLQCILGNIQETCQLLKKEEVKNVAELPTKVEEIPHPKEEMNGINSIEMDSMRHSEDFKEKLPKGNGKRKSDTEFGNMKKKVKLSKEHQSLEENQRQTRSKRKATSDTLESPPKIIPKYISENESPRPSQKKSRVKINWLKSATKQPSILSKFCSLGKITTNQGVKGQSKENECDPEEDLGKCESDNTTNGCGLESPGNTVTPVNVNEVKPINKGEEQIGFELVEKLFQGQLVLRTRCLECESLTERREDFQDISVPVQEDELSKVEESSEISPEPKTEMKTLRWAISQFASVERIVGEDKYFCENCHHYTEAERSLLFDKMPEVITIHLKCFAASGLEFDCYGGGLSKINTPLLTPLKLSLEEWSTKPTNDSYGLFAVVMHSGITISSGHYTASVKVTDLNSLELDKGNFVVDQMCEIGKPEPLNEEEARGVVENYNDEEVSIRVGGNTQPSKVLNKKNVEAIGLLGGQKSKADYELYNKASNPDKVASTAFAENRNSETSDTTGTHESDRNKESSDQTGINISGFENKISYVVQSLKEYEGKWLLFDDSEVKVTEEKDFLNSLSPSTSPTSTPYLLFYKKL
DNA dC->dU-editing enzyme APOBEC-3G (Homo sapiens), sequence (Q9HC16 whole entry, looked up): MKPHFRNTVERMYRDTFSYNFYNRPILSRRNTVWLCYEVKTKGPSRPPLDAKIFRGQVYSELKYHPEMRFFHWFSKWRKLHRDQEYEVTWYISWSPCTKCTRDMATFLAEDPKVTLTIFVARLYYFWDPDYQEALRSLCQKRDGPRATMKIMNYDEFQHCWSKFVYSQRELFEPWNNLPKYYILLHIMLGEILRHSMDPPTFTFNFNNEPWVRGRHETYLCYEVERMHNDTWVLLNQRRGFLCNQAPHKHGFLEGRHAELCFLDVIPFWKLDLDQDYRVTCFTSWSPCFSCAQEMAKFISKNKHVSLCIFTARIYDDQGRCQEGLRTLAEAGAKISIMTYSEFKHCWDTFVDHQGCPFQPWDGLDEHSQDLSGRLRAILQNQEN
Cytochrome P450 3A4 (Homo sapiens), sequence (P08684 whole entry, looked up): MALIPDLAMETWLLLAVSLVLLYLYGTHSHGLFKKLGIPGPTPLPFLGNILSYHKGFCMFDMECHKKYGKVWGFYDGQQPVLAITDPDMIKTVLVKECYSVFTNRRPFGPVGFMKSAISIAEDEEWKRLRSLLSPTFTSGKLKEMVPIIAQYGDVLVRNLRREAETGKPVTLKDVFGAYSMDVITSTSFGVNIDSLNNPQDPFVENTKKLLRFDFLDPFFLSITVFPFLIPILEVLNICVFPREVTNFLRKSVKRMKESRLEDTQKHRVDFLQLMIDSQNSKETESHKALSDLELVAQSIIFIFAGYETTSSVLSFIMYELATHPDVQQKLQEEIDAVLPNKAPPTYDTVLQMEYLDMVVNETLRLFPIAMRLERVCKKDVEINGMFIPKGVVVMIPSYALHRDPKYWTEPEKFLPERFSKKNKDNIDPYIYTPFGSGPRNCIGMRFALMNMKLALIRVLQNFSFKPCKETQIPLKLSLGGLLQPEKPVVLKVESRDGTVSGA
3',5'-cyclic-AMP phosphodiesterase 4B (Homo sapiens), sequence (Q07343 whole entry, looked up): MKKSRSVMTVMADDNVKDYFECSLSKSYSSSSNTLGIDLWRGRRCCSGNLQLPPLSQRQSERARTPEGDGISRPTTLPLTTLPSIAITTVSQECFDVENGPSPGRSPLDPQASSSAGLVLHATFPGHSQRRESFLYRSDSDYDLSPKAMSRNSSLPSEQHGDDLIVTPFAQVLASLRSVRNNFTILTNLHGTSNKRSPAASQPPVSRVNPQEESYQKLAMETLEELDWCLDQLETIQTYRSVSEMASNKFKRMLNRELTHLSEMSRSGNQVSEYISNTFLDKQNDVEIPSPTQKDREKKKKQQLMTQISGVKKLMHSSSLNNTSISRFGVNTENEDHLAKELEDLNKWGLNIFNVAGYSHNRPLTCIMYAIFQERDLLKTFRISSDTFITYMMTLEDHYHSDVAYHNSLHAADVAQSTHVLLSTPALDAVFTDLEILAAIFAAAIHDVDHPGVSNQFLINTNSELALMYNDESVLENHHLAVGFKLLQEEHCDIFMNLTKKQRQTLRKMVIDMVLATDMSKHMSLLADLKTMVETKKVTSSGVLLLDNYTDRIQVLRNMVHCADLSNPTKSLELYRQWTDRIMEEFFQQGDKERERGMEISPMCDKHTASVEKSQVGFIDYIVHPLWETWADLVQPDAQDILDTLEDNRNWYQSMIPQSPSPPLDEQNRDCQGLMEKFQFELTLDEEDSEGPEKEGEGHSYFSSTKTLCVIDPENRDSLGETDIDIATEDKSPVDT
Cytochrome P450 1A2 (Homo sapiens), sequence (P05177 whole entry, looked up): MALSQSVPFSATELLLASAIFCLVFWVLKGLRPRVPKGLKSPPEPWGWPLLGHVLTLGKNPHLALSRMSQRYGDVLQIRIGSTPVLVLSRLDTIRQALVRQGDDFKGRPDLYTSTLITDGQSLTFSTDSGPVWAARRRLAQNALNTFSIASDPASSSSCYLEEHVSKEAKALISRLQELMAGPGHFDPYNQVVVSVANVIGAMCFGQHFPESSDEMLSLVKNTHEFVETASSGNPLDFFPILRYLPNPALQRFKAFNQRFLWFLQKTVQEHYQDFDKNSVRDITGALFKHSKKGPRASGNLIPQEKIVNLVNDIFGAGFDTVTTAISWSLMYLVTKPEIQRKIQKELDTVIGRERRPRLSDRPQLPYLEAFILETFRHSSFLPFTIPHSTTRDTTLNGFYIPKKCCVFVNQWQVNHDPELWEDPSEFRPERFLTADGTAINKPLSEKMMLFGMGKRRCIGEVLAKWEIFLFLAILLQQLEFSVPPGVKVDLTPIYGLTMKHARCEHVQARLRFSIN
Glucocorticoid receptor (Homo sapiens), sequence (P04150 whole entry, looked up, the tested form may be a part): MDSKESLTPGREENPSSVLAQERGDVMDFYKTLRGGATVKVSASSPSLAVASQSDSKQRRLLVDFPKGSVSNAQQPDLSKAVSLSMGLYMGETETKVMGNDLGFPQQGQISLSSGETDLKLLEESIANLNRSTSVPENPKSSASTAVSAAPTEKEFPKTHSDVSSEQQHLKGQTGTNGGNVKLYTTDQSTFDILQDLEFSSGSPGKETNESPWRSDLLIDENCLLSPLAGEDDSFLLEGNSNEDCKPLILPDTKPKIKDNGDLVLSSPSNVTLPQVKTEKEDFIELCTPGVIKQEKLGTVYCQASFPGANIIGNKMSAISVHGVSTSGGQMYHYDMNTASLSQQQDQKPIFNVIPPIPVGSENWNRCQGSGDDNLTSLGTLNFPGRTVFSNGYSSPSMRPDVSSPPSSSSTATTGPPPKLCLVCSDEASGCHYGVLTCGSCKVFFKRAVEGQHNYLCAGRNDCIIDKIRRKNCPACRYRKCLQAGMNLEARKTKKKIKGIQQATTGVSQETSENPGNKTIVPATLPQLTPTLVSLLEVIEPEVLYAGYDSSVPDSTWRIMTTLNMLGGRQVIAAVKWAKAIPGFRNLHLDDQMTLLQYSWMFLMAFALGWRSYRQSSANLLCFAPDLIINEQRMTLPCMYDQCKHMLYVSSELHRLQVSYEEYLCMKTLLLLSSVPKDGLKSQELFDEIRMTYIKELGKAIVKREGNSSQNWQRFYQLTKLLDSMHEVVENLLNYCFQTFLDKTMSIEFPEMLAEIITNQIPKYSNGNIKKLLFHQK
Cytochrome P450 2D6 (Homo sapiens), sequence (P10635 whole entry, looked up): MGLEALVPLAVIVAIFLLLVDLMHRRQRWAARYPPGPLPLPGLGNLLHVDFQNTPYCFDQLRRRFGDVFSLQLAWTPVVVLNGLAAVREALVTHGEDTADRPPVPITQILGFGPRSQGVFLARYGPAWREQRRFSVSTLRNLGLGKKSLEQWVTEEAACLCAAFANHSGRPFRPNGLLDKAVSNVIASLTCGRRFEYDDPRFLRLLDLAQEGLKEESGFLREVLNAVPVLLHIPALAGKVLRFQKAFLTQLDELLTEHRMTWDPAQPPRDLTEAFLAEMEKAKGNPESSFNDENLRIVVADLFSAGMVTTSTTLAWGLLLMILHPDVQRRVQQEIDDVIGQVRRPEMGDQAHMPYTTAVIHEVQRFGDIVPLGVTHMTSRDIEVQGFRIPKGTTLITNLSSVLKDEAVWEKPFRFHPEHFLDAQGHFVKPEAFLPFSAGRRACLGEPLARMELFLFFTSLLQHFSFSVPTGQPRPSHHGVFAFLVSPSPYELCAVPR
Alpha-galactosidase (Coffea arabica), sequence (Q42656 whole entry, looked up): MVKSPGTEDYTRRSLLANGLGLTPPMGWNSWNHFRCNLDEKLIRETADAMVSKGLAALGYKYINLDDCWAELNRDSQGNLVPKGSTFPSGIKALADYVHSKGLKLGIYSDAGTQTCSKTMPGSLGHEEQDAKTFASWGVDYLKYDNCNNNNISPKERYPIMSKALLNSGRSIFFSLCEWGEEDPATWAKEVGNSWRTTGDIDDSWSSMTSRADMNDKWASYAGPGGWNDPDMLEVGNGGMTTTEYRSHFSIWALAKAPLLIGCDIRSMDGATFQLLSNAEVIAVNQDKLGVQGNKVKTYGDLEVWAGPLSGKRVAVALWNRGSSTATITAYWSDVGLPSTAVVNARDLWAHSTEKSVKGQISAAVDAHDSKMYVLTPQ
Alpha-galactosidase A (Homo sapiens), sequence (P06280 whole entry, looked up): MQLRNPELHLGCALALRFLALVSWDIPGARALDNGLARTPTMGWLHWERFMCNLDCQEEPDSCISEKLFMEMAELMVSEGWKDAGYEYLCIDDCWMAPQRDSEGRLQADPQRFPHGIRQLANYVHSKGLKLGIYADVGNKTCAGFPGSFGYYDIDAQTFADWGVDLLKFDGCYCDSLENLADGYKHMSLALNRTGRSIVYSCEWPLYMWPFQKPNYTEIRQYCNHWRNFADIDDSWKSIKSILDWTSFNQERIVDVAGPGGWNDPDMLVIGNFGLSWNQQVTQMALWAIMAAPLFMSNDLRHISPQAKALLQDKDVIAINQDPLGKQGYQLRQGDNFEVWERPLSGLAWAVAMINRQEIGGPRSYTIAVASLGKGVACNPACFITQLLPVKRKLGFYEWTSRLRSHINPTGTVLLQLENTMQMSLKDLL

In the case of `C[C@@H](Cc1ccc(OCC(=O)O)cc1)NC[C@H](O)c1cccc(Cl)c1`, the molecule was called inactive in [1], in assay [4], in assay [6], in [8], in [11] and in [13]. Further, the outcome in [14], in assay [15], in assay [16] and in assay [17] was inactive. In addition, the Potency result in [2], in assay [7], in assay [9], in assay [19], in [20] and in [21] was “inactive” throughout. For the same molecule, the Potency entry in assay [22] was “inactive”. The activity change, negative = inhibition is -11.2% (inactive) in assay [3] (at 38 µM (top of the series)) and -1.87% (inactive) in assay [18] (at 57.5 µM (top of the series)). The values for the Potency in assay [5], in assay [10] and in assay [12] were > 46 µM (inactive), 5.01 µM (active) and 14.1 µM (active), respectively. In addition, the max response in assay [18] (setting [24]) stood at 11.5%; in [18] (setting [25]), 8.85%.
Regarding `CC1CCC2C(C)C(=O)OC3O[C@]4(C)CCC1[C@@]32OO4` (some centres not stated), the Potency entry in assay [21] and in [22] was “inactive” each time.
`COC[C@H]([C@@H](O)[C@@H](O)C(=O)NCC[C@@H](C)c1nc(/C=C/C[C@H]2OC3(C[C@H](O)[C@H]2C)OC([C@@H](C[C@@H](O)[C@@H](C)[C@@H](O)[C@@H](C)/C=C(C)/C(C)=C/C=C/C(C)=C\C#N)OC)[C@@H](OP(=O)(O)O)C3(C)C)co1)N(C)C` (some centres not stated): the activity change, negative = inhibition in assay [21] is 9.25% [at 4.99 µM] (inactive); in assay [22], 257% [at 1.51 µM] (inactive).
As for `C[C@]12N[C@@H](Cc3ccccc31)c1ccccc12`, the molecule was classed as inactive in assay [1] and in assay [4]. In addition, the Potency result in assay [2], in assay [7], in assay [9], in assay [19], in [20] and in [21] was “inactive” in each case. Moreover, in [22], the Potency entry is “inactive”. Moreover, the activity change, negative = inhibition in assay [3] (at 17.2 µM (top of the series)) was -0.0371% (inactive) and -7.29% (inactive); in [18] (at 25.7 µM (top of the series)) it was 1.12% (inactive) and -0.257% (inactive); in assay [18] (at 57.5 µM (top of the series)) it was 2.32% (inactive) and -0.0802% (inactive). Further, in [23], the Potency was 79.4 nM (active) and 5.01 µM (active). Moreover, the max response in assay [18] (setting [24]) is 11.5% [middle of 4 runs]; in [18] (setting [25]), 12.1% [middle of 4 runs].
On to `C=CCN1CCC23c4c5ccc(O)c4OC2/C(=N/N=C2\CCC4(O)C6Cc7ccc(O)c8c7C4(CCN6CC=C)C2O8)CCC3(O)C1C5` (configuration not stated), for which the Potency result in [21] and in [22] was “inactive” in each case.
As to `O=C1CSC(c2ccccc2Cl)c2cc(Cl)ccc2N1` (configuration not stated), the Potency entry in [21] and in [22] was “inactive” each time.
